From PubChem
Vaccinia Venus: inhibitors of vaccinia virus (Venus reporter). Potency, µM (series often up to 36.5 µM), for the others: top-dose activity change, negative = inhibition, hits mostly inhibitors. 330,000 tested, 0.46% active. AID 720580. Vaccinia virus Venus reporter expression, fluorescence; calls by dose curve; tested in A549 cells; also: potency is read from the fitted curve at half-maximal effect; nearly all actives have a fitted effect of over 30% in size
HCMV inh: blocks human cytomegalovirus replication. HFF cells, HCMV-luciferase reporter, 72 h; hits give low values. activity change, negative = inhibition, % at 57.5 µM. 410,000 tested, 4.5% active; in the data active = activity change below about -60%; inconclusive = no clear call, values can overlap the other calls; inactive = above about -39%
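Compounds were evaluated in HFFs infected with an HCMV luciferase reporter virus (MOI 1 PFU/cell). Luciferase in lysates collected 72 h post infection served as the replication measure.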
Sm TGR block: inhibitors of Schistosoma mansoni thioredoxin glutathione reductase | Potency, µM (series often up to 114 µM), inactives show at the highest dose activity change, negative = inhibition, usual class: inhibitors | purified TGR, DTNB reduction, TNB absorbance 405 nm | Q962Y6 | 360,000 tested, 3% active; also: potency is read from the fitted curve at half-maximal effect; nearly all actives have a fitted effect of over 60% in size
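Kinetic colorimetric format: TGR-catalysed, NADPH-driven DTNB reduction monitored via TNB absorbance. Enzyme dispensed at 20 nM; compound exposure 15 min at room temperature before reaction start.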
VACV mCherry inh: vaccinia inhibition (mCherry reporter). 310,000 tested, 0.63% active. Vaccinia virus mCherry reporter infection, fluorescence. Potency, µM (series often up to 36.5 µM), without a hit: at the top dose activity change, negative = inhibition, actives largely listed as inhibitors. AID 720579; calls by dose curve; tested in A549 cells; also: potency is read from the fitted curve at half-maximal effect; nearly all actives have a fitted effect of over 35% in size
HCV inhibitor: inhibitors of hepatitis C virus infection; Huh7.5.1 HCVcc-Cre infection, luciferase reporter, 44 h; Potency, µM (top dose mostly 41.8 µM), inactives show at the top dose activity change, negative = inhibition, hits mostly inhibitors; 340,000 tested, 3.4% active; also: potency is read from the fitted curve at half-maximal effect
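Reporter virus HCVcc-Cre (~0.5 moi) infects cells exposed to compound; seeding density 1,000 cells/well with 4 h settling beforehand. Luminescence, 15 sec read, taken 44 h post-infection following a 15 min RT substrate incubation.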
FMDV inh: foot and mouth disease virus antiviral activity; FMDV antiviral cell-based qHTS; Potency, µM (highest dose often 57.9 µM), for inactives: top-dose activity change, negative = inhibition, hits mostly inhibitors; 410,000 tested, 1.2% active; calls by dose curve; tested in HEK293T cells; also: read-out not given here; potency is read from the fitted curve at half-maximal effect; nearly all actives have a fitted effect of over 45% in size
Starred values were filed as active, the others as inactive; i = inactive; ? = inconclusive; / = not tested or not shown; + = active, no number; [ ] = another dose, or the depositor's remark. Hits are enriched below; roughly 9.3% of the tested compounds scored in any of these assays. Unless noted, calls follow the shape of the dose curve; as a rule, active = well fitted curve in the direction sought with a large enough effect; inconclusive = small, poorly fitted or top-dose-only effect, or another doubt; inactive = no such curve, though single readings can be large; an effect the other way counts as inactive or inconclusive. % is scaled to controls: 0 for no effect and ±100 for the full control effect.

SMILES | Vaccinia Venus | HCMV inh | Sm TGR block | VACV mCherry inh | HCV inhibitor | FMDV inh
Cc1ccc(S(=O)(=O)Nc2ccc3nc(C)sc3c2)cc1 | ? | / | 7% | / | ? | -16%
COc1ccc(-c2[nH]c(-c3ccc(Cl)cc3)nc2SCC(=O)Nc2nccs2)cc1 | -22% | -79* | -14% | 1% | ? | -29%
Cc1cccc(NC(=S)NC(=O)/C=C/c2ccco2)c1 | -16% | 25 | / | ? | -8% | 1%
Cc1ccc2[nH]cc(CCNC(=O)/C=C/c3ccco3)c2c1 | / | 2 | 28µM* | / | -29% | -20%
CCCc1cc(=O)oc2cc(C)c3c(C)coc3c12 | -5% | -12 | 0% | -13% | 10µM* | /
O=C(NN1C(=O)/C(=C/C=C/c2ccco2)SC1=S)c1ccccc1O | 15% | -18 | 2.8µM* | -1% | -12% | -5%
CC(=O)N1c2ccc(S(=O)(=O)NCC3CCC(C(=O)Nc4ccccc4C)CC3)cc2CC1C (stereo not drawn) | -27% | 7 | 1% | i | / | -26%
COc1ccccc1Nc1nc(N)nc(CN2CCCCCC2)n1 | -7% | 34 | 32µM* | -20% | -24% | 11%
COc1ccc(CCN(C)C(=O)CSc2ncnc3sccc23)cc1OC | -6% | -10 | -9% | -17% | -10% | ?
CN(C)CCCN(C(=O)c1ccc(Br)s1)c1nc2cc3c(cc2s1)OCO3 | 13µM* | -103* | 7% | 10µM* | ? | -23%
O=C(c1ccco1)N1CCN(C(=O)c2ccco2)CC1 | 0% | 15 | / | i | / | 12%
O=C(NC(Cc1ccc(O)cc1)C(=O)N=Nc1c(O)[nH]c2ccccc12)c1ccccc1 (stereo not drawn) | -5% | -83* | / | -5% | 15% | 12%
CC(C)c1oc(=O)cc2c1[C@@H](O)[C@H]1OC(=O)[C@@]3(C)C[C@@H](O)[C@@H](O)[C@@]2(C)C13 (stereo partly drawn) | 2µM* | -98* | -9% | ? | ? | ?
CC(=O)Nc1ccccc1-c1nc2cc(C#N)c(C#N)cc2[nH]c1=O | / | 1 | ? | / | ? | 25%
CCCOc1ccc(/C=C/C(=O)Nc2ccc([N+](=O)[O-])cc2C)cc1OC | / | -96* | 2% | / | -18% | 0%
O=C(Nc1ccc(F)cc1)c1ccc(CN2CCc3ccccc3C2)cc1 | / | 0 | 6% | / | 5.6µM* | ?
CCN(CC)c1nc(NC2CCN(C)CC2)c2cc(OC)c(OC)cc2n1 | ? | / | / | -36% | / | /
CCOc1cc(CNC(C)(C)CO)cc(Br)c1OCc1ccc(Cl)cc1Cl | ? | 4 | 16% | ? | 2.8µM* | ?
CCOc1ccc(NS(=O)(=O)c2cc(NC(=O)c3ccc(C)cc3)ccc2Cl)cc1 | ? | -38 | -2% | ? | 7.9µM* | 11%
O=C1/C(=C/c2cccs2)SC(=S)N1CC(=O)N1CCCCC1CCO (stereo not drawn) | / | -83* | -1% | / | -16% | 12%
CCOC(=O)C1=NNC(C(=O)O)C1c1ccccc1 (stereo not drawn) | -14% | 8 | / | -16% | 15% | 0%
CC(=O)OC1CC(OC2C(O)CC(OC3C(O)CC(OC4CCC5(C)C(CCC6C5CC(O)C5(C)C(C7=CC(=O)OC7)CCC65O)C4)OC3C)OC2C)OC(C)C1OC1OC(CO)C(O)C(O)C1O (stereo not drawn) | 0.89µM* | -100* | / | 2.5µM* | 0.56µM* | ?
Cc1nnc(NC(=O)c2nn(CC(C)C)c(=O)c3ccccc23)s1 | -5% | -20 | -2% | -13% | 13% | -18%
O=C(NCc1ccco1)c1ccc2c(c1)N(Cc1ccccc1F)C(=O)c1ccccc1S2(=O)=O | -13% | -66* | -15% | -17% | / | 5%
C=CCN1C(=O)/C(=C/c2ccc(Br)s2)C(=O)NC1=S | / | 32 | 2.5µM* | / | 11% | 32µM*
SMILES | Vaccinia Venus | HCMV inh | Sm TGR block | VACV mCherry inh | HCV inhibitor | FMDV inh
COc1cc2sc(C)nc2c2ccccc12 | / | 25 | 13% | / | 10µM* | -14%
Cc1ccc(NC(=O)C(c2ccc(Cl)cc2Cl)N2CCCC2)cc1 (stereo not drawn) | -9% | -65* | -12% | i | -14% | -29%
COc1ccc(CCNC(=O)c2oc3ccc(S(=O)(=O)N4CCOCC4)cc3c2C)cc1OC | -9% | 51 | 5% | -13% | -29% | ?
Cc1cc(Cl)c2oc(C(=O)N3CCN(c4cccc(C)n4)CC3)c(C)c2c1 | 9% | 155 | -24% | -3% | 10% | 56%
O=C(c1ccc(Cl)c(S(=O)(=O)N2CCCC2)c1)N1CCN(c2ccccc2)CC1 | -14% | ? | -7% | -19% | ? | 0%
CCOC(=O)c1c(NC(=O)COC(=O)Cc2ccccc2[N+](=O)[O-])sc(C(=O)N(C)C)c1C | -10% | -3 | -1% | -14% | 10µM* | -12%
CCOc1c2ccc(C(=O)NCCCCc3ccccc3)cc2nn1CC | -16% | 4 | 0% | i | 3.5µM* | -14%
CC1CCCC(C)N1CCNC(=O)C1CCN(S(=O)(=O)N2CCCCC2)CC1 (stereo not drawn) | -1% | -21 | -25% | -21% | 5% | /
CN(C)CCOC1c2ccccc2CSc2ccccc21 (stereo not drawn) | -5% | 23 | / | i | -9% | -14%
O=C(COc1ccccc1)NC1CCCCC1 | -15% | -9 | -3% | -8% | 33% | 26%
Oc1ccc(Cc2ccc(Cl)cc2)c(O)c1 | -3% | -62* | 30% | ? | 20% | -16%
C(=Nc1ccc(/C=C/c2ccnc3ccccc23)cc1)c1ccc2c(c1)OCO2 | -9% | / | / | -1% | / | /
Cc1ccc(-c2nn(-c3ccccc3)cc2C(=O)Nc2cccc(S(=O)(=O)NC3=NCCC3)c2)cc1 | ? | 19 | / | 0% | / | 68%
CC(C)(C)OC(=O)NCc1ccc(CNC(=O)c2ncn(Cc3ccccc3)c2C(=O)NCc2ccc(CNC(=O)OC(C)(C)C)cc2)cc1 | -7% | 4 | / | -12% | 16% | -23%
Nc1nnn(-c2ccccc2)c1-c1ccccc1 | -11% | 9 | / | -9% | 5% | 5%
Cc1ccc(N2C(=O)CC(Cc3ccc(Cl)cc3)C2=O)cc1 (stereo not drawn) | -13% | -3 | 9% | -18% | 18% | -19%
O=C(Nc1ccc(N2CCOCC2)cc1)c1csc([C@@H]2O[C@H](CO)[C@H](O)[C@H](O)[C@H]2O)n1 | -1% | -11 | / | 6% | / | -8%
COc1cc(OC)c(/C=C/c2ccc3ccccc3[n+]2C)c(OC)c1 | -27% | / | / | ? | / | /
O=C(CCc1ccccc1)N/N=C/c1cc(Br)ccc1O | ? | -76* | 5% | 13µM* | 11µM* | -4%
CC(=O)n1cc([C@H]2C=C(C(=O)NCc3ccccc3)O[C@@H](OCc3ccc(CO)cc3)C2)c2ccccc21 | ? | -15 | ? | ? | ? | -29%
CN(Cc1ccccc1)C(=O)CC(=O)N(C)Cc1ccccc1 | -3% | 27 | -1% | -25% | 15% | 17%
CCCCCCSc1nnc2[nH]c(=O)cc(N)n12 | -7% | 9 | 0% | -4% | 24% | -7%
Nc1ccc(Oc2c(Cl)cccc2Cl)nc1 | / | -10 | ? | / | -15% | 10%
